The panel holds about 83,000 compounds, 20% with a hit somewhere; the sample as a whole holds those more often.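 Each cell line was grown in a 96-well plate and treated with one concentration of compound for 48 hours. Values below 10 were considered active.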 Calls of active or inactive are those of the source.
Test system: RXF 393 renal
Experiment: NCI-60 one-dose screen, 48 h (100 = growth as untreated, 0 = no growth, -100 = all killed)
Conditions: 10 µM unless noted

How did the growth turn out when `CC[C@H](C)[C@H](N)C(=O)O` was run?
The growth was 96.8% (inactive).

With `COc1ccc2c(c1)sc1nc(-c3ccccc3)c(-c3cccc4ccccc34)n12` as the compound, how does the growth read?
Its growth is 7.5% (active).

For `Cc1ccc(C)c(NC(=O)c2sc3c(=O)[nH]cnc3c2C)c1`, which growth is on record?
The growth was 90.1% (inactive).

For `Cc1ccncc1NC=O`, which growth is on record?
The growth was 111% (inactive).

How did the growth turn out when `COc1ccc(/C(C)=N/NC(=O)CSc2nc3ccccc3c(=O)n2CCc2ccc(S(N)(=O)=O)cc2)cc1` was run?
Its growth is 29.7% (inactive).

Which growth does the source give for `COC(=O)OC1C(O[C@H]2C[C@H]3[C@@H]4CC=C5C[C@@H](O)CC[C@]5(C)[C@H]4CC[C@]3(C)[C@H]2[C@H](C)C(=O)CCC(C)C)OCC(O)C1OC1OCC(O)C(O)C1OC(=O)c1ccc(OC)cc1` (some centres undefined) here?
Its growth is -71.9% (active).

`O=C1CCCN1C1CCN2CCCc3cccc1c32` (centres undefined) was tested. Which growth did it give?
Its growth is 128% (inactive).

`CC1OC(n2c3ccccc3c3c4c(c5c6ccccc6[nH]c5c32)C(=O)N(CCN[C@H]2CCC[C@@H]2N)C4=O)CC(O)C1O` (some centres undefined) was tested. Which growth did it give?
Its growth is 63% (inactive).

With `COc1ccc2[nH]cc(C3(c4c[nH]c5ccc(OC)cc45)C(=O)Nc4ccc(F)cc43)c2c1` as the compound, how does the growth read?
The growth was 78.8% (inactive).

`c1cc2c(cc1-c1cnc3nonc3n1)OCO2` was tested. Which growth did it give?
Its growth is 122% (inactive).

For `Nc1c(C(=O)Nc2cccc(Cl)c2)sc2nc3c(cc12)C(=O)CCC3`, which growth is on record?
Its growth is 25.9% (inactive).

With `O=C(Nc1ccc(Br)cc1)c1ccc(Cl)c(Cl)c1` as the compound, how does the growth read?
Its growth is 112% (inactive).

How did the growth turn out when `O=C(CSc1nc2c(n1Nc1ccccc1)-c1ccccc1SC2)Nc1nccs1` was run?
The growth was 102% (inactive).

For `COc1ccc(-c2nc3c(c(-c4ccc(Cl)cc4)nn3-c3ccccc3)c(-c3ccc(O)cc3)c2C#N)cc1`, which growth is on record?
The growth was -12.7% (active).
